# Records with an inconclusive call do not appear. A structure can be active in one record and inactive in another. Active and inactive are the calls of the source. The call rests on the fitted dose curve; in most records, active means well fitted inhibition curve with a large enough effect in the repeat runs; inconclusive means weak or mixed curves; inactive means flat fitted curve, though single readings scatter.
# Biological target: Cytochrome P450 2D6 (Homo sapiens) (UniProt P10635)
# Test: Cytochrome P450 family 2 subfamily D member 6 (CYP2D6) small molecule antagonists: luciferase biochemical (cell-free) qHTS assay (AID 1645840); further: nearly all actives have a fitted effect of over 55% in size
# Details: P450-Glo CYP2D6 enzyme, luciferin luminescence, 1 h; series mostly up to 57.4 µM; activity change, negative = inhibition: at the top concentration
# Method in brief: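 P450-Glo CYP2D6 system: proluciferin substrate converted by enzyme to luciferin, read by luminescence proportional to activity. Enzyme-substrate mix with compound 10 min at room temperature, then NADPH regeneration 1 h before detection reagent.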
# On the % scale 0 is the no-effect control and ±100 the full control effect; potency means the concentration at half of the fitted maximal effect.
# Cytochrome P450 2D6 (Homo sapiens), sequence (P10635 whole entry, looked up): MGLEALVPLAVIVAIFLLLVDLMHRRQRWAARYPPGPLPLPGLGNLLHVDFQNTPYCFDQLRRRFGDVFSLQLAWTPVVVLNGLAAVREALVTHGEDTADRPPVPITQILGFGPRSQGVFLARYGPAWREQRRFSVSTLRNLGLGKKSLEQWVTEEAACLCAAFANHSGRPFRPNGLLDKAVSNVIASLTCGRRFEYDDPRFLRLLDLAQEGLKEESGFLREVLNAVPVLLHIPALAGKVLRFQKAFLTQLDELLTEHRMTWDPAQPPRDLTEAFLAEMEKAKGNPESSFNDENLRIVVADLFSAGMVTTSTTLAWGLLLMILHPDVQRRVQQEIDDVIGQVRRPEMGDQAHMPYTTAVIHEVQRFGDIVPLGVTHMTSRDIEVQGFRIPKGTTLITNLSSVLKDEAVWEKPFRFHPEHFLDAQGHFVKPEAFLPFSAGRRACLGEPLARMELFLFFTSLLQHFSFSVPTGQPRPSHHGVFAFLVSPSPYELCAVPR
Structure (SMILES),"activity change, negative = inhibition",Potency
C[C@H](CCC(=O)O)[C@H]1CC[C@H]2[C@@H]3C(=O)C[C@@H]4CC(=O)CC[C@]4(C)[C@H]3CC(=O)[C@]12C,4.18% (inactive),
CC(=O)CC(c1ccc([N+](=O)[O-])cc1)c1c(O)c2ccccc2oc1=O (centres undefined),4.21% (inactive),
CCCCC1=NC2(CCCC2)C(=O)N1Cc1ccc(-c2ccccc2-c2nn[nH]n2)cc1,2.51% (inactive),
C[C@]12C=CC(=O)C=C1CC[C@@H]1[C@@H]2[C@@H](O)C[C@@]2(C)[C@H]1CC[C@]2(O)C(=O)CO,9.73% (inactive),
CCCN1CCCC[C@H]1C(=O)Nc1c(C)cccc1C,,4.9 µM (active)
O=C(Nc1ccc(Cl)c(Cl)c1)C1CC1,-22.5% (inactive),
Cc1cc2c(cc1CC(=O)c1sccc1S(=O)(=O)Nc1onc(C)c1Cl)OCO2,,4.36 µM (active) and inactive
Cc1ccc(C(=O)C(C)CN2CCCCC2)cc1 (centres undefined),,1.74 µM (active)
N[C@@H](CCC(=O)N[C@@H](CS)C(=O)NCC(=O)O)C(=O)O,11.8% [at 23.9 µM] (inactive),
CCN(CC)C(=O)N1CCN(C)CC1,-0.134% (inactive),
c1ccc(CNCCNCc2ccccc2)cc1,,0.692 µM (active)
CC1(C)O[C@@H]2C[C@H]3[C@@H]4C[C@H](F)C5=CC(=O)C=C[C@]5(C)[C@H]4[C@@H](O)C[C@]3(C)[C@]2(C(=O)CO)O1,6.09% (inactive),
CC(=O)OCC(=O)[C@@]1(OC(C)=O)[C@@H](C)C[C@H]2[C@@H]3C[C@H](F)C4=CC(=O)C=C[C@]4(C)[C@@]3(F)[C@@H](O)C[C@@]21C,-23.6% (inactive),
C=C1C[C@H]2[C@@H]3C=C(C)C4=CC(=O)CC[C@]4(C)[C@H]3CC[C@]2(C)[C@@]1(OC(C)=O)C(C)=O,-0.89% (inactive),

# Source: PubChem BioAssay (NCATS)
